# Laboratory results taken from the supplement of paper PMC7724964.
# ± gives the standard deviation of the averaged measurements.
# T1: PDCD6IP 3-392 BRO1 (domain begin residue: 3, domain end residue: 392), Q8WUM4
# T1 chain: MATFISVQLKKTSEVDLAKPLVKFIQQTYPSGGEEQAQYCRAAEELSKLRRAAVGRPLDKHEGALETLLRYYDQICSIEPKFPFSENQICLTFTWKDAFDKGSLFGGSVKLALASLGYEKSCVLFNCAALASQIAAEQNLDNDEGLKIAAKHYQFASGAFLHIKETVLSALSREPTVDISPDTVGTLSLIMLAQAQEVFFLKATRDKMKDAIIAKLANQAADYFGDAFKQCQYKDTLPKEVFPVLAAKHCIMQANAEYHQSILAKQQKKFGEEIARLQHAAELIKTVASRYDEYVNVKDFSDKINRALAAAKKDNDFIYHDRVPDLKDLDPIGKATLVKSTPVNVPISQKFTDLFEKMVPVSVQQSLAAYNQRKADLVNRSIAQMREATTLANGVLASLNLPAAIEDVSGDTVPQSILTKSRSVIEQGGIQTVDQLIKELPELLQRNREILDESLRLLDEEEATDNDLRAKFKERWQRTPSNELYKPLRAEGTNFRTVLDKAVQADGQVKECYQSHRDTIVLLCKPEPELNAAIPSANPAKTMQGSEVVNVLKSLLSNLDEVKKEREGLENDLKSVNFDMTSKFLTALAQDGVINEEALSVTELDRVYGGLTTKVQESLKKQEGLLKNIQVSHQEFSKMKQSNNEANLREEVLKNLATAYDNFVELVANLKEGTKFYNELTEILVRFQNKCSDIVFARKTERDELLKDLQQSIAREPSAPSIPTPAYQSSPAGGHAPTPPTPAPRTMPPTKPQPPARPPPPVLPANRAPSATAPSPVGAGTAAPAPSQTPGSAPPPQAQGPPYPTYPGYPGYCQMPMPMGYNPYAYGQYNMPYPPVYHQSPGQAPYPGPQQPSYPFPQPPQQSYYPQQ
# Columns and labels:
# Experiment in all cases: phage ELISA signal ratio (GST-PRM binding over GST background); higher = stronger binding of peptide-phage to the PRM
# [1] = molecular target: PDCD6 23-191 EF-hand_5+EF-hand_7 (domain begin residue: 23, domain end residue: 191), O75340
# Chain of PDCD6 23-191 EF-hand_5+EF-hand_7 (domain begin residue: 23, domain end residue: 191), O75340 (O75340 whole entry, the tested form may be a part): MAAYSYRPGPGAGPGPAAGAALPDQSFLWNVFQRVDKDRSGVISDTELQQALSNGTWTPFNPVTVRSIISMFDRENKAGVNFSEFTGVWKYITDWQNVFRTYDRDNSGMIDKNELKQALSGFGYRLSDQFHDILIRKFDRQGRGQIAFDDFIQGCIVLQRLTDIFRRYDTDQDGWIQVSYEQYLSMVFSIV
# How it was run: (§1)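 Five rounds of selection were carried out against human peptide recognition domains fused to the C-terminus of glutathione S-transferase (GST) and expressed in 96-well plates. The M13 phage library presented randomized hexadecapeptides, cysteine-free and glycine-flanked, on the gene-8 major coat protein. For each value, the phage ELISA signal on the GST-domain fusion was divided by the signal on GST alone.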
# [2] = molecular target: PHF19 190-255 PHD (domain begin residue: 190, domain end residue: 255), Q5T6S3
# How it was run: as §1
# [3] = molecular target: PCMT1 1-227 PCMT (domain begin residue: 1, domain end residue: 227), P22061
# Chain of PCMT1 1-227 PCMT (domain begin residue: 1, domain end residue: 227), P22061 (P22061 whole entry): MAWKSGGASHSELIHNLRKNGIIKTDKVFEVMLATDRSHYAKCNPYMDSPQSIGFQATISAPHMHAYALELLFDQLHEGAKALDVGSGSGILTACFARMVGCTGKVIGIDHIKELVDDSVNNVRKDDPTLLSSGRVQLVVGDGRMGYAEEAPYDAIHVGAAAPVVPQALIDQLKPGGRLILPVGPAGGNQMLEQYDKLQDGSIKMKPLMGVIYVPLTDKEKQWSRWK
# How it was run: as §1
# [4] = molecular target: T1, PDCD6IP 3-392 BRO1 (domain begin …
# How it was run: as §1
# [5] = molecular target: PAF1 165-376 Paf1 (domain begin residue: 165, domain end residue: 376), Q8N7H5
# How it was run: as §1
# [6] = molecular target: PCNA 1-261 PCNA_N+PCNA_C (domain begin residue: 1, domain end residue: 261), P12004
# Chain of PCNA 1-261 PCNA_N+PCNA_C (domain begin residue: 1, domain end residue: 261), P12004 (P12004 whole entry): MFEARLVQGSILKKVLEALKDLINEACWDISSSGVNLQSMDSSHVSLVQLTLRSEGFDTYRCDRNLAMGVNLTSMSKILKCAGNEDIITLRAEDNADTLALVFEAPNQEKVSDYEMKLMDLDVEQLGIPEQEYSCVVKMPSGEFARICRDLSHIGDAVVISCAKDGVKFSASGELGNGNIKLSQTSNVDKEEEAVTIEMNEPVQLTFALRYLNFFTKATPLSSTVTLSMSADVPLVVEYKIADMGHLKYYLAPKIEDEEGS
# How it was run: as §1
# [7] = molecular target: PIKFYVE 347-450 DEP (domain begin residue: 347, domain end residue: 450), Q9Y2I7
# Chain of PIKFYVE 347-450 DEP (domain begin residue: 347, domain end residue: 450), Q9Y2I7 (Q9Y2I7 whole entry): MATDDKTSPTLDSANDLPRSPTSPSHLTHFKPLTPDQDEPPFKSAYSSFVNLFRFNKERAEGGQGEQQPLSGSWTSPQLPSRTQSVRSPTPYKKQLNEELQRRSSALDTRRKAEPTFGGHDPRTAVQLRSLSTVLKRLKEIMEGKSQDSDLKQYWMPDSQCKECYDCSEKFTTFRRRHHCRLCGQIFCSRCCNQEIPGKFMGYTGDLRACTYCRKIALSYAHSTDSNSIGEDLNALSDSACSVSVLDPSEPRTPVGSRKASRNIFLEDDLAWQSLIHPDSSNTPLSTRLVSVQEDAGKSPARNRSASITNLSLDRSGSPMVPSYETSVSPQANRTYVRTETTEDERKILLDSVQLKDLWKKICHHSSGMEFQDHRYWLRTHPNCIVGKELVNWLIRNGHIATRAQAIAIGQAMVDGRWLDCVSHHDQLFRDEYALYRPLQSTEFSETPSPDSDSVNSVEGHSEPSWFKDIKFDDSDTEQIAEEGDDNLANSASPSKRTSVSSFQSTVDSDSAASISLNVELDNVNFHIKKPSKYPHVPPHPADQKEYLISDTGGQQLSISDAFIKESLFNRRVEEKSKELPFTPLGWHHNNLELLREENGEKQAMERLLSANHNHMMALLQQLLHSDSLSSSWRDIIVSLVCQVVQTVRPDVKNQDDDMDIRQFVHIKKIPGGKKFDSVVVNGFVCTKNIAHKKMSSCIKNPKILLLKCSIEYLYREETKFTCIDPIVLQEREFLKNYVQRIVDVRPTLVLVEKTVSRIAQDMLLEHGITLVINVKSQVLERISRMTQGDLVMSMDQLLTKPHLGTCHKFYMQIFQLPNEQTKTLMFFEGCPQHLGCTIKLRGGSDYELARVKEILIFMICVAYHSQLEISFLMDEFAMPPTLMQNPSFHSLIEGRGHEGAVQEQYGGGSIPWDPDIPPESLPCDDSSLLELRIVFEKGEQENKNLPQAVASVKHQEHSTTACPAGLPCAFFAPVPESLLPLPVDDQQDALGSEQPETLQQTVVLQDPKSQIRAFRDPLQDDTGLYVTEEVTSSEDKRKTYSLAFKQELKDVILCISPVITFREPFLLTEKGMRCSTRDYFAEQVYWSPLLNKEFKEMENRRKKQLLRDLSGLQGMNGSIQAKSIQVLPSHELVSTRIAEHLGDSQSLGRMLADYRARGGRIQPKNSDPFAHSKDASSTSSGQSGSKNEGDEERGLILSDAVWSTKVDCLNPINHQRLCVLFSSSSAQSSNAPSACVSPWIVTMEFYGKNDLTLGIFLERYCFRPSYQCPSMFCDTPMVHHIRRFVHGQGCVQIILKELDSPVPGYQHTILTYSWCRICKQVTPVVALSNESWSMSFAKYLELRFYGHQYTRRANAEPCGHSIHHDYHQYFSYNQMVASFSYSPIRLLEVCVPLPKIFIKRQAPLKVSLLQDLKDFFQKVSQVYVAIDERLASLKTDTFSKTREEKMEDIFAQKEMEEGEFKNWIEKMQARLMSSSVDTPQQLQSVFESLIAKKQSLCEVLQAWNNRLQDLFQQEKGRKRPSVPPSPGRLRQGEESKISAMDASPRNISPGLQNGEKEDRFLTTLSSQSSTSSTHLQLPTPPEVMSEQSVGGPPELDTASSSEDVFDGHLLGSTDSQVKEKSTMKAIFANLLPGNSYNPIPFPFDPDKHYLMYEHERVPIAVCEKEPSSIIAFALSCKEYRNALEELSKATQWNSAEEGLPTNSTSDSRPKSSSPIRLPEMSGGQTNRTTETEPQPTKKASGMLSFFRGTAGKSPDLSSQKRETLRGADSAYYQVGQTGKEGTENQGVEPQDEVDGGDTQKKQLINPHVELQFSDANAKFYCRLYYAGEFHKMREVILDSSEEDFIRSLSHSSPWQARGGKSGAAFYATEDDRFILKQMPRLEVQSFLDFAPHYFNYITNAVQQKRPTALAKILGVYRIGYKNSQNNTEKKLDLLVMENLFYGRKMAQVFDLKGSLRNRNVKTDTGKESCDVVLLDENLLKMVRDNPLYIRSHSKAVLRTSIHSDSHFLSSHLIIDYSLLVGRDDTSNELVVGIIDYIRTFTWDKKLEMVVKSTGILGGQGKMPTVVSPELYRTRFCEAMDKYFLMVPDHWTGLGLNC
# How it was run: as §1
binder,measurement,setting,value
WAPWVFMDDAPFDSMV,phage ELISA signal ratio,[1],24.8
YPYGWQQWVWESEQVQ,phage ELISA signal ratio,[1],27.1
VSYGWAHWTMEQGEDA,phage ELISA signal ratio,[1],28.1
YGWNQILLDESVFHMV,phage ELISA signal ratio,[1],26.9
MEAPHWVWPPDGYALR,phage ELISA signal ratio,[2],6.23
VHWDPYWFLEDNFSNL,phage ELISA signal ratio,[3],19.9
WVEYGWQDWVTKFDQQ,phage ELISA signal ratio,[1],27.1
DSHYGWAEWVLQGPVA,phage ELISA signal ratio,[1],35.1
KLEMYQGTIPYGNYWP,phage ELISA signal ratio,[2],6.64
FYMWQVIDAQAYVDWI,phage ELISA signal ratio,[3],4.8
LISGMNGWNYGWADWV,phage ELISA signal ratio,[1],25.8
WDYMSEEESIRYLIEW,phage ELISA signal ratio,[4],27.3
AAQYGWQDWVMVPESM,phage ELISA signal ratio,[1],32.8
YGWDPFLENISWSWQA,phage ELISA signal ratio,[1],33.4
SELWDHWIEWNDVYQT,phage ELISA signal ratio,[5],3.06
DIPPESYGWAPWVWQV,phage ELISA signal ratio,[1],35.3
MDMPYGWMQWVSTEPV,phage ELISA signal ratio,[1],25.4
QTDYAYGFYPFIEQHF,phage ELISA signal ratio,[1],32.3
IVALESPYGWQDWVTT,phage ELISA signal ratio,[1],28.1
SHNWWHIIEAQEAMAW,phage ELISA signal ratio,[3],16
GARQTLITDWLMVSSD,phage ELISA signal ratio,[6],15.6
LVGEMSRNVGWAAWVF,phage ELISA signal ratio,[1],18.1
MDIWDEMALSINPYMY,phage ELISA signal ratio,[5],4.38
VDYGWVWESAYTPPMQ,phage ELISA signal ratio,[1],26.1
WADWVFQENEKWDLFV,phage ELISA signal ratio,[1],29.1
LQVEYGWAEWTWIGAD,phage ELISA signal ratio,[1],27.2
VNYGWTPEVTWWLHEA,phage ELISA signal ratio,[1],14.4
WAEWVFSDEDPPGHMV,phage ELISA signal ratio,[1],23
QQMLYGWGPMVQEMLV,phage ELISA signal ratio,[1],25.4
HEFWALYDAMPMRSYV,phage ELISA signal ratio,[3],30.9
QNGTPMPGWAPWVLEV,phage ELISA signal ratio,[1],34.1
SFLPVSYGWAPWLIET,phage ELISA signal ratio,[1],24.1
LQLEPYGWMDWTWQTA,phage ELISA signal ratio,[1],21.9
IEVYSYMENMYDHPPV,phage ELISA signal ratio,[5],3.73
MYGWGPLLMEMNPWQW,phage ELISA signal ratio,[1],20.8
AQWPMDIGWAPWLLDV,phage ELISA signal ratio,[1],26.8
FQEVTMYGWRPEYLSD,phage ELISA signal ratio,[1],27.7
VFYGWQDWVVPGDWDV,phage ELISA signal ratio,[1],28 ± 2.8
VFEPTLASYGWAHWAV,phage ELISA signal ratio,[1],25.1
EEMQQLGPFYGWQDWV,phage ELISA signal ratio,[1],30.5
WEEDFWTGLHFLNNAE,phage ELISA signal ratio,[4],25.5
MPQFGWEEWVLDGIHF,phage ELISA signal ratio,[1],20.2
ADYPFEVWQAWVFEEV,phage ELISA signal ratio,[1],36.3
YPEFAHYGFADWIYAS,phage ELISA signal ratio,[1],30.4
ASGEHAVGWQDWVWIS,phage ELISA signal ratio,[1],31.1
VPVYGWDPGLWDGHAL,phage ELISA signal ratio,[1],35.1
YGWDWEFLEGLQYGKV,phage ELISA signal ratio,[1],32.4
WDFPGWSADQMPFSQS,phage ELISA signal ratio,[5],4.24
FDAYWQDLYMMDLDSF,phage ELISA signal ratio,[4],19.8
EPLNYGWEGWLLDGWS,phage ELISA signal ratio,[1],28.8
VEQFPYGWADWVHEIV,phage ELISA signal ratio,[1],31.3
YALPYEWMWMTDLIQE,phage ELISA signal ratio,[7],3.03
VSMTQSESYGWQPWVV,phage ELISA signal ratio,[1],27.1
DVAWHVPWEQYFEQET,phage ELISA signal ratio,[4],16.8
TPGDLIDFSTLTFYYV,phage ELISA signal ratio,[2],7.11
QVDMMSQLFMMADQWN,phage ELISA signal ratio,[5],4.55
MSVEPYMPPYGWAEWV,phage ELISA signal ratio,[1],22.3
